Sampled rows, rich in hits. Any-hit rate of the full collection: about 4.1%.
hcDAF-12 act: activators of H. contortus DAF-12 nuclear receptor; HEK293 hcDAF-12 lit1-tk-luc reporter, luminescence; 0% DMSO, 100% Δ7-dafachronic acid; activation, % at 6.8 µM; 370,000 compounds, 1.4% hits; AID 652067;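 active = activation above the mean of all tested compounds plus 3 SD, cut at about 5.5% in these data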
DAX1 inh-1: blocks DAX1 repression of SF-1 activated StAR promoter | 370,000 compounds, 1.1% hits | inhibition, % at 6.8 µM | HEK293T StAR-luciferase reporter, SF-1/DAX-1 repression relief;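 active = inhibition above the mean over all tested compounds plus 3 SD, cut at about 3.6% in these data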;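 note: higher inhibition means more luminescence from relief of DAX-1 repression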
hgDAF12 agonist: agonists of H. glycines DAF-12 nuclear receptor; activation, % at 6.8 µM; HEK293 GAL4-hgDAF12 UAS-luciferase reporter, agonist luminescence; normalized to butyrate control; 370,000 compounds, 1.8% hits;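 active = activation above a cutoff set at the mean of all screened compounds plus 3 SD, cut at about 10% in these data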
DAX1 inh-2: NR0B1 (DAX1) inhibition. P51843. HEK293 Gal4-DAX1 luciferase reporter, luminescence. inhibition, % at 6.75 µM. 340,000 compounds, 0.99% hits;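 active = inhibition above the mean over all tested compounds plus 3 SD, cut at about 4.2% in these data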;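 note: inhibition shows as a rise in luminescence from relieved DAX1 repression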
ssDAF-12 act: S. stercoralis DAF-12 activation, primary screen; HEK293 ssDAF-12/GRIP1 lit1-tk-luc reporter, luminescence; % of 3 µM dafachronic acid response; 370,000 compounds, 1% hits; activation, % at 6.8 µM;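 active = activation above the mean over all tested compounds plus 3 SD, cut at about 0.9% in these data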
DAX1 inh confirm: NR0B1 (human) inhibition, confirmation; AID 652134; shares compounds with DAX1 inh-1; 2,400 compounds, 87% hits; inhibition, % at 6.8 µM; HEK293T StAR-promoter luciferase reporter, SF-1/DAX-1 repression;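 active = inhibition above the average of every tested compound plus 3 SD, cut at about 3.8% in these data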;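 note: active compounds raise luminescence by relieving repression of the StAR reporter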
Target sequence (P51843 whole entry, looked up): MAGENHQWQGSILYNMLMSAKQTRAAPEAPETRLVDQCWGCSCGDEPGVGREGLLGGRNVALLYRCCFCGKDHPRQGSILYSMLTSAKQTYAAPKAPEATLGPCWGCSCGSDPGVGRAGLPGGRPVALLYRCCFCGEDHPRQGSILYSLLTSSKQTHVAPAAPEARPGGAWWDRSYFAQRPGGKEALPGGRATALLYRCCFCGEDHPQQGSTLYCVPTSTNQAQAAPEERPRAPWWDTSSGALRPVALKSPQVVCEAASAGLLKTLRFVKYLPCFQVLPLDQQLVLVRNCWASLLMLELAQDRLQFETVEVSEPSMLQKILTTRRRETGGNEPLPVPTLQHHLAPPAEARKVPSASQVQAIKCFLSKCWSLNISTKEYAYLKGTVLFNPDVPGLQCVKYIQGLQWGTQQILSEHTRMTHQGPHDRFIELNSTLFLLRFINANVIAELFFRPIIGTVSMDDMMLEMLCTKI
SF1 AF2mut Luc: nonselective inhibitor or artifact in SF-1 mutant DAX1 counter-screen; shares compounds with DAX1 inh-1; HEK293 StAR-luciferase, SF-1 AF2 mutant, luminescence; inhibition, % at 6.8 µM; 2,400 compounds, 78% hits;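 active = inhibition above the mean of all tested compounds plus 3 SD, cut at about 3% in these data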
LXR ag: counter-screen for hcDAF-12 agonists: agonists of human LXR-beta; shares compounds with hcDAF-12 act; HEK293 Gal4-LXR tk-luc reporter, luminescence, 24 h; normalized: DMSO 0%, positive control 100%; activation, % at 6.8 µM; 3,400 tested, under 10 active; AID 743027;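 active = mean percent activation of the reporter above a cutoff set as the average over tested compounds plus their standard deviation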
hcDAF12 ag: confirmation of H. contortus DAF-12 agonists; shares compounds with hcDAF-12 act; HEK293 hcDAF-12 lit1-tk-luc reporter, luminescence; % of Δ7-dafachronic acid response; activation, % at 6.8 µM; 3,400 compounds, 61% hits; AID 743032;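 active = mean activation across triplicate tests above the threshold derived from the earlier primary screen, cut at about 5.5% in these data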
A number is an active result; . = inactive; / = no result given.

SMILES | hcDAF-12 act | DAX1 inh-1 | hgDAF12 agonist | DAX1 inh-2 | ssDAF-12 act | DAX1 inh confirm | SF1 AF2mut Luc | LXR ag | hcDAF12 ag
Cc1cccc(CNc2ncnc3ccc(-c4ccoc4)cc23)c1 | . | . | . | . | . | / | / | / | /
Cc1ccc(-c2noc(-c3cccs3)n2)cc1 | 8.9 | 6.2 | 16 | . | . | 16 | 11 | . | 16
COCC(=O)Nc1nnc(-c2ccc(C(C)(C)C)cc2)s1 | 10 | 4.8 | 19 | . | . | 14 | 7.4 | . | 6.2
O=C(NCc1ccccc1)[C@@H]1CCCN1C(=O)[C@H]1CCCN1C(=O)C1CCCCC1 | . | . | . | / | . | / | / | / | /
COC(=O)c1ccc(COc2ccc(C(C)(C)C)cc2)o1 | . | . | . | . | . | / | / | / | /
Cc1cc(N/C=C/C(=O)c2cccs2)ccc1F | 10 | 5.2 | 24 | 6.5 | 2.1 | 17 | 9.5 | . | 16
Cc1cccc(-c2cccc3c4c([nH]c23)[C@@H]2C[C@H](N(C)C(=S)Nc3ccc(C#N)cc3)[C@H]([C@H](C)O)CN2CC4)c1 | . | . | . | / | . | / | / | / | /
O=C(O)C1CCCN1C(=O)c1cccc(Cl)c1 (stereo unspecified) | . | . | . | / | . | / | / | / | /
O=C1CCN(Cc2ccccc2)CCN1CCSc1ccccc1 | . | . | . | . | . | / | / | / | /
COc1ccc(NC(=O)C2=Cc3ccccc3OC2)cc1 | 5.8 | 8.0 | 18 | . | 1.2 | 18 | 8.2 | / | /
Oc1ccccc1-c1cc(-c2ccccc2)no1 | 22 | 6.2 | 15 | . | 4.8 | 20 | 14 | . | 19
Cc1ccc(N=C/C(C(=O)C(F)(F)F)=C(\O)c2ccco2)cc1Cl | 18 | 5.2 | 16 | . | 1.4 | 16 | 8.7 | . | 10
COc1ccc(N=CC2=C(O)c3ccccc3C2=O)cc1 | 13 | 6.0 | 11 | . | 1.1 | . | . | . | 6.1
COc1ccc(CNC(=O)c2sc3nc(C)c(Cl)c(C)c3c2N)cc1 | . | . | . | / | . | / | / | / | /
CC(C)C[C@@H]1COc2cc(Br)ccc2S(=O)(=O)N1Cc1cn(CCC2OCCCO2)nn1 | . | . | . | / | . | / | / | / | /
Cn1cc(Cl)c(C(=O)Nc2nc3ccccc3s2)n1 | 21 | 7.0 | 19 | . | 3.3 | 14 | 7.3 | . | 18
COc1ccc(/C=C/C(Cc2cccc(C(C)=O)c2)c2ccc(C)cc2)cc1 (stereo unspecified) | . | . | . | / | . | / | / | / | /
CC(C)Cc1cc(C(=O)Nc2ccc3c(c2)OCO3)no1 | 7.5 | 7.3 | 13 | . | 1.5 | 14 | 7.2 | . | .
COc1ccc(C(=O)/C=C2\Sc3ccccc3N2C)cc1 | 19 | 5.7 | 28 | / | 5.9 | 16 | 9.8 | . | 18
COc1ccc(C2=Nc3ccccc3N(C(=O)Cc3cc(OC)cc(OC)c3)C2C(=O)NC(C)C)cc1 (stereo unspecified) | 6.7 | 6.0 | 12 | / | 0.9 | 9.8 | 6.4 | . | 5.7
O=C1c2ccccc2S(=O)(=O)N1CC1CC(c2ccccc2Cl)=NO1 (stereo unspecified) | 8.7 | 5.5 | 15 | . | . | 11 | 8.1 | . | 13
O=C(Nc1ccc(Cl)cc1)OCc1cn(-c2ccc(Cl)cc2)nn1 | . | . | . | . | . | / | / | / | /
Cc1cc(NC(=O)c2cccc(COc3ccc(Br)cc3)c2)no1 | . | 4.5 | 12 | . | . | 4.0 | 4.6 | / | /
Cc1ccc(-c2cc(-c3ccccc3)no2)c(O)c1 | 16 | 6.8 | 11 | . | 3.1 | 14 | 3.7 | . | 19
Cc1nn(-c2ccccc2)c2sc(C(=O)N3CCN(Cc4ccc(F)cc4)CC3)cc12 | . | . | . | / | . | / | / | / | /
SMILES | hcDAF-12 act | DAX1 inh-1 | hgDAF12 agonist | DAX1 inh-2 | ssDAF-12 act | DAX1 inh confirm | SF1 AF2mut Luc | LXR ag | hcDAF12 ag
N/C(=N\C(=S)Nc1ccc2c(c1)OCO2)c1ccccc1 | 6.8 | 21 | 21 | / | 1.7 | 14 | 8.8 | . | 10
CC(C)N=C1NN=C(c2ccc(F)cc2)CS1 | . | 5.9 | 13 | . | . | 11 | 6.0 | / | /
Cc1ccc2c(c1)Cc1nc3ccccc3nc1-2 | 17 | 7.4 | 20 | . | 2.8 | 14 | 8.5 | . | 15
Cc1onc(-c2c(Cl)cccc2Cl)c1NC(=O)NN(C)C | . | . | . | . | . | / | / | / | /
Nc1[nH]n(-c2ccccc2)c(=O)c1N=Nc1ccc2c(c1)OCCO2 | 9.4 | 5.0 | 15 | . | 2.1 | 13 | 6.0 | . | 12
O=C(N/N=C/c1ccccc1Cl)c1n[nH]c2c1CCCC2 | 6.6 | 5.1 | 16 | . | . | . | . | . | .
Cc1ccccc1-c1cc(-c2ccccc2O)on1 | 22 | 4.8 | 22 | . | 3.4 | 15 | 12 | . | 20
Cc1ccc(SCc2cn3c(C)csc3n2)cc1 | 8.0 | 5.2 | 12 | . | . | 17 | 7.0 | . | 7.8
Cc1cc(C(=O)NC2CCC(C)CC2)c(C)o1 (stereo unspecified) | 13 | 7.5 | . | . | . | 14 | 6.7 | . | 7.7
COc1ccc(C=NNC(=O)c2cc(-c3ccc(C)c(C)c3)n[nH]2)cc1OCc1ccccc1 | . | . | . | / | . | / | / | / | /
Nc1ccccc1C=C1Cc2ccccc2C1=O | 13 | 7.7 | 22 | . | 3.2 | 17 | 7.4 | . | 11
Cc1cc(SCC(=O)O)nc2ccccc12 | . | . | . | . | . | / | / | / | /
O=[N+]([O-])c1ccccc1S(=O)(=O)Nc1cccc(-c2ccc(N3CCOCC3)nn2)c1 | . | 5.2 | . | . | . | 7.0 | 5.2 | / | /
Cc1ccc(/C=N/NC(=O)c2ccc(Br)o2)s1 | . | . | . | . | . | / | / | / | /
C[C@H]1C2CC(OC(=O)Nc3cccc(C(F)(F)F)c3)C(C2)[C@H]2CCCCN21 (stereo partly specified) | . | . | . | / | . | / | / | / | /
COC(=O)C[C@@H]1CC[C@H]2[C@@H](COc3ccc(NC(=O)Nc4ccc(C)cc4)cc3C(=O)N2C)O1 | . | . | . | / | . | / | / | / | /
CCOC(=O)c1c(NC(=O)c2cccs2)sc(CC)c1-c1cccs1 | . | . | . | . | . | / | / | / | /
Fc1ccc2nc3[nH]c4ccccc4c3nc2c1 | 9.0 | 4.8 | 12 | . | . | 14 | 8.5 | . | 11
O=C1C(C=Nc2ccccc2O)=C(O)c2ccccc21 | 20 | 5.9 | 16 | . | 2.0 | 12 | 5.1 | . | 19
Cn1c(/C=N/Nc2nc3ccccc3[nH]2)nc2ccccc21 | 17 | 5.5 | 15 | . | 1.9 | . | . | . | 8.0
O=C(CCl)NC1CCCCN(Cc2ccc(OC(F)(F)F)cc2)C1=O (stereo unspecified) | . | . | . | / | . | / | / | / | /
COc1ccc(Cc2c(-c3ccccc3)nc3ccc(Cl)cn23)c(C)c1 | . | . | . | / | . | / | / | / | /
